SMILES strings stand for the structures. Screen size: about 370,000 compounds; about 3,100 (0.84%) were called active.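 How the source made its calls: active means inhibition above the mean of compounds lying between control limits plus 3 SD, set per campaign (cut at about 8.5% in these data); inactive means the rest.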 The sample as a whole holds a higher share of actives than the screen did.

In this experiment the target is Disintegrin and metalloproteinase domain-containing protein 17 (Homo sapiens) (UniProt P78536). Kind of experiment: ADAM17 inhibitors, primary screen, biochemical, QFRET (AID 720648).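 Further: 0% = DMSO-only wells as the low control.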 The note with it: recombinant ADAM17, EDANS/DABCYL FRET peptide cleavage; at 6.95 µM; hits give high values.
Sequence of Disintegrin and metalloproteinase domain-containing protein 17 (Homo sapiens) (P78536 215-824 limits assumed): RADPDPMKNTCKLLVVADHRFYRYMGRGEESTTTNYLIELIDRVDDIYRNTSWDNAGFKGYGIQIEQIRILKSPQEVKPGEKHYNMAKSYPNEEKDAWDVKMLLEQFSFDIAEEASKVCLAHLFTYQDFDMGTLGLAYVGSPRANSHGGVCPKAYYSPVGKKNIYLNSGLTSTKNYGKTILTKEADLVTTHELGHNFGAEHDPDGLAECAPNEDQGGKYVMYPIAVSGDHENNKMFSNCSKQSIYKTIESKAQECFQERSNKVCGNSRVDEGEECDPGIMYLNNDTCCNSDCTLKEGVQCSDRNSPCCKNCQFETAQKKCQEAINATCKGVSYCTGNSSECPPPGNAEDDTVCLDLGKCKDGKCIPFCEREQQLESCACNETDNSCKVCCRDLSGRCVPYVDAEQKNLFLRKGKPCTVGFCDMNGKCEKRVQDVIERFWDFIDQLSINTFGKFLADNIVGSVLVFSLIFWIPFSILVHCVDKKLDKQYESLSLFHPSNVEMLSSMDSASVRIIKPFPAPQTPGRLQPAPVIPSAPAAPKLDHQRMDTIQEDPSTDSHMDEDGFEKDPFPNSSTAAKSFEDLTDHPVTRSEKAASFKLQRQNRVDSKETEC
As a reminder, the inhibition is the change of the read-out against control, counted positive when it falls. Consider `COc1cccc(Cn2cc(COC(=O)Nc3ccc(F)cc3)nn2)c1`, for which the inhibition was -1.05% (inactive).

As for `C[C@@H]1COc2cccc(N3CCCC3)c2S(=O)(=O)N1C`, the inhibition was -5.16% (inactive).

For the compound `CC(=O)Nc1ccc(C(=O)CSc2nnc(Cc3ccccc3)o2)cc1`, the inhibition was 2.43% (inactive).

For `COc1cccc(C2CC(c3ccccc3)=NN2S(=O)(=O)c2ccccc2)c1OC` (stereo not given), the inhibition is 14% (active).

For `O=S1(=O)c2ccc(N3CCN(Cc4ccccc4F)CC3)cc2Oc2ccccc2CN1Cc1cn(Cc2ccc(Cl)cc2)nn1`, the inhibition is 7.88% (inactive).

Regarding `COc1ccc(-n2c(COc3ccccc3)nnc2SCC(=O)Nc2ccc3c(c2)OCO3)cc1`, the inhibition was 4.09% (inactive).

In the case of `Cc1ccc(S(=O)(=O)N2CCN(C(=O)COC(=O)c3c(C)cc(C)cc3C)CC2)c(C)c1`, the inhibition was 19.5% (active).

In the case of `CN(C)S(=O)(=O)c1cccc(NC(=O)COC(=O)/C=C/c2cccs2)c1`, the inhibition was -0.31% (inactive).

As for `COC(=O)c1c(C)oc(C)c1S(=O)(=O)NCc1ccc(Cl)cc1`, the inhibition was -1.53% (inactive).

For `COc1ccc(C2CC=C(C(=O)O)C(c3ccccc3F)N2S(=O)(=O)c2ccc(C)cc2)cc1OC` (stereo not given), the inhibition is -3.14% (inactive).

As to `C=CCOc1ccccc1/C=N/NC(=O)Cc1ccccc1`, the inhibition was 11.4% (active).

Consider `COc1ccc(/C=C2\CC3(OC(C)=O)CCCN2C3)cc1` (stereo not given), for which the inhibition was -3.86% (inactive).

With `CCN=C1SC(CC(=O)Nc2ccc(C)cc2)C(=O)N1CC` (stereo not given), the inhibition is -7.43% (inactive).

`O=C(CSc1nnc(C2CC2)n1Cc1ccccc1)Nc1cccnc1Cl`: the inhibition is -2.91% (inactive).

For `CC(C)Oc1cc(F)ccc1-c1cc(C(=O)Nc2ccc(F)cc2)[nH]n1`, the inhibition was 2.41% (inactive).

As for `O=C(NC1CCC1)c1ccc(C#CC2CC2)cn1`, the inhibition is -2.55% (inactive).

Take `Cc1ccc(C2=CCN(C)C(=O)N2c2ccc(Cl)cc2)cc1`: the inhibition was 0.02% (inactive).

On to `COc1ccc(C(=O)OCCN2CCN(C3CN(Cc4cn(Cc5ccccc5F)nn4)S(=O)(=O)C3)CC2)cc1OC` (stereo not given), for which the inhibition was -4.52% (inactive).

As for `C[C@@H]1CN([C@@H](C)CO)C(=O)c2cccc(NC(=O)Nc3cccc4ccccc34)c2O[C@H]1CN(C)S(=O)(=O)c1ccccc1F`, the inhibition is -10.5% (inactive).

Take `COc1ccc(S(=O)(=O)N2CCCCC2)cc1Br`: the inhibition was 9.21% (active).

Regarding `O=C(C1CCCN1S(=O)(=O)c1ccccc1)N1CCc2ccccc2C1` (stereo not given), the inhibition was 1.33% (inactive).

Take `Cc1cccc(OCCC(=O)OCc2csc(CC(=O)Nc3ccccc3C)n2)c1`: the inhibition is -0.41% (inactive).

Take `Cc1[nH]nc(-c2ccc(OCc3cnn(-c4ccccc4)c3)cc2O)c1Oc1ccc(Cl)cc1`: the inhibition is 0.84% (inactive).

Turning to `CCOc1ccccc1C1CC(c2cccc(NS(C)(=O)=O)c2)=NN1C(=O)c1ccccc1` (stereo not given), the inhibition is 12.6% (active).

On to `C[C@H]1CN([C@@H](C)CO)C(=O)c2cc(-c3cccc(F)c3)cnc2O[C@@H]1CN(C)S(C)(=O)=O`, for which the inhibition is 1.1% (inactive).

Consider `COc1ccc(OC)c(-c2c(=O)n(OCc3ccccc3Br)c3ccccc3[n+]2[O-])c1`, for which the inhibition was 0.86% (inactive).

Consider `O=C(Nc1cc(-c2ccccc2)nn1-c1ccccc1F)c1ccc([N+](=O)[O-])cc1`, for which the inhibition was 2.52% (inactive).

For the compound `CN(NS(=O)(=O)c1cccs1)c1ncc(C(F)(F)F)cc1Cl`, the inhibition was -1.66% (inactive).

In the case of `COC1=C[C@H](C(=O)NCCNC(C)=O)[C@H](C)[C@@H](c2ccccc2)CC1=O`, the inhibition is -1.19% (inactive).

`CCOc1ccc(S(=O)(=O)NCCSc2ccccc2)cc1`: the inhibition was 6.1% (inactive).

Turning to `N#Cc1ccccc1OC[C@@H](O)CN1CCC(C(O)(c2ccccc2)c2ccccc2)CC1`, the inhibition is -1.12% (inactive).

Regarding `O=c1c2ccccc2ccc2ccc(P(=O)(O)O)cc12`, the inhibition was -16.1% (inactive).

In the case of `C[C@H](C(=O)N(C)c1ccccc1)[C@@H](O)c1ccc(Cl)cc1`, the inhibition was -3.74% (inactive).

Consider `COc1ccc(CNS(=O)(=O)c2cc(-c3cc(C)no3)ccc2C(C)C)cc1`, for which the inhibition was 3.19% (inactive).

On to `COc1ccc(S(=O)(=O)Nc2ccc(O)c(Sc3nc4ccccc4s3)c2)cc1`, for which the inhibition was 9.23% (active).

As for `COc1ccc(CCN(C(=O)COc2ccccc2)c2nc(-c3ccccc3)cs2)cc1OC`, the inhibition is 9.24% (active).

Take `O=C(COC(=O)CCCSc1nc2ccccc2[nH]1)Nc1ccc(Oc2ccccc2)cc1`: the inhibition is 10.8% (active).

Take `COC(=O)c1ccccc1-n1cc(COC(=O)NCCc2ccccc2)nn1`: the inhibition was -7.96% (inactive).

As to `C[C@H]1[C@H](NC(=O)c2cccc(N(C)C)c2)CC[C@@]23CCCN2C(=O)CCC[C@@H]13`, the inhibition is -31.1% (inactive).

As to `O=C(C[C@H]1C(=O)N(c2ccc(F)c(F)c2)C[C@@H]1Cc1ccccc1)Nc1ccccc1`, the inhibition is 9.24% (active).

For `COC(=O)[C@]1(C#N)CC(=O)N(CC2CCCCC2)[C@@H]1c1ccccc1`, the inhibition was 4.54% (inactive).

On to `Cc1ccc(Cn2cc(COC(=O)N(C)Cc3ccccc3)nn2)cc1`, for which the inhibition is -1.03% (inactive).

Turning to `C=CCC[C@H](Cc1ccc(F)cc1)C(=O)OC[C@@H](Cc1c[nH]c2ccccc12)NC(=O)[C@H](CC=C)CC(=O)N[C@H](CO)Cc1ccccc1`, the inhibition was 3.73% (inactive).

Consider `COC(=O)C1CN(Cc2cn(Cc3ccc(F)cc3)nn2)CCS(=O)(=O)N1Cc1ccc(Cl)cc1` (stereo not given), for which the inhibition was 1.41% (inactive).

Turning to `Cc1ccc(-n2c(COc3ccccc3)nnc2SCC(=O)Nc2ccc3c(c2)OCCO3)cc1`, the inhibition was 10.3% (active).

In the case of `COc1ccc(-c2cnc3c(c2)C(=O)N([C@H](C)CO)C[C@@H](C)[C@H](CN(C)Cc2ccccc2)O3)cc1`, the inhibition is 2.22% (inactive).

With `COC(=O)[C@]12C[C@H](CC(=O)NCc3ccccc3)C(=O)N(Cc3ccccc3)C1=C[C@H](COCc1ccccc1)O[C@@H]2C`, the inhibition is 1.65% (inactive).

For the compound `C=CC(COCc1ccccc1)N(Cc1ccccc1)S(=O)(=O)c1ccccc1Br` (stereo not given), the inhibition is -0.15% (inactive).

Turning to `COc1ccc2c(C(C)c3ccc(N)cc3)cn(C)c2c1` (stereo not given), the inhibition is 1.72% (inactive).

`CSc1ccc(C=Nn2c(-c3ccc(F)cc3)n[nH]c2=S)cc1`: the inhibition is -0.62% (inactive).

Turning to `COc1ccc(Cl)cc1NC(=O)c1cccc(N2C(=O)C3CC=CCC3C2=O)c1` (stereo not given), the inhibition is -4.89% (inactive).

Consider `Cc1ccc(CN2CCCCC(NC(=O)C3CCCCC3)C2=O)cc1` (stereo not given), for which the inhibition is 1.84% (inactive).

Turning to `C=CCN1[C@@H](Cc2ccccc2)COc2cccc(N3CCSCC3)c2S1(=O)=O`, the inhibition was -1.76% (inactive).

On to `CN1C[C@]2(C=C3CCCCC3n3c(=O)n(-c4ccccc4)c(=O)n32)N=C1NC(=O)c1ccccc1` (stereo not given in full), for which the inhibition is -0.93% (inactive).

As to `COc1ccc(-n2c(COc3ccc(C)cc3)nnc2SCC(=O)Nc2ccc(Oc3ccccc3)cc2)cc1`, the inhibition was -2.03% (inactive).

The values are drawn from PubChem BioAssay AID720648 (The Scripps Research Institute Molecular Screening Center, 2013).
